PubChem BioAssay AID1578 (Sanford-Burnham Center for Chemical Genomics, 2009)
The whole screen tested about 290,000 compounds, of which about 3,000 (1%) were called active. No stated cut-off is given here; in the data, active means inhibition mostly above about 36% (no sharp cut-off); inactive means mostly below about 34%. The entries come from a sample that favours actives as a whole.

Test: inhibition of NOD1-driven NF-kB reporter – cell-based, luminescence, uHTS, primary screen (AID 1578);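 further: HEK-293T reporter cells stimulated with the NOD1 agonist gamma-tri-DAP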
Details: NOD1-driven NF-kB luciferase reporter cells, at 4 µM, stronger effect = higher value

inhibition, active:
O=Cc1c(NCCN2CCOCC2)c2ccccc2[nH]c1=O 59.2%, O=[N+]([O-])c1ccc(O)c(-c2nc(-c3ccccc3)c(-c3cccs3)[nH]2)c1 80.7%, CCn1cc(Cl)c(C(=O)N2N=C(c3ccc4ccccc4c3)CC2c2ccccc2O)n1 (configuration not stated) 61.4%, CCOC(=O)CNC(c1ccccc1)c1cc(Br)ccc1NC(=O)CCN1CCOCC1 (configuration not stated) 69.7%, CC(C)(C)c1ccc(/C=C2\SC(=O)N(CCNC(=O)c3cccc(S(=O)(=O)N4CCOCC4)c3)C2=O)cc1 74.4%, Cc1nc2cc(-c3ccccc3)sc2c(=O)n1N 95.4%, CN(c1ccc2nc3ccccc3c(=O)n2n1)C1CCCCC1 92.5%, O=C1CC(c2ccccc2)=NN1c1nc(-c2ccccc2)cs1 65.7%, O=C(CCS(=O)(=O)Cc1ccccc1)Nc1nncs1 103%, C[n+]1cn(/N=C/c2ccccc2)c2ccccc21 75.1%, CCn1cc(C(=O)NCC(OC)OC)c(=O)c2cc(S(=O)(=O)N(C)C3CCCCC3)ccc21 59%, COc1ccc(C(=O)C(CN2CCCC2)c2ccccc2)cc1 (configuration not stated) 78.7%, CSc1ccc(/C=N/Nc2cccc(C(=O)O)c2)cc1 83.8%, COc1ccc(/C=C2\N=C(SC)N(c3ccccc3OC)C2=O)cc1 53.5%, C=CCOc1ccc(Br)cc1/C=C1/SC(=Nc2ccc(C(=O)O)cc2)NC1=O 40.4%, O=C(CCl)N1CCN2C(=O)c3ccccc3C12c1ccc(Cl)cc1 (configuration not stated) 87.1%, CC(=O)N1CCOc2cc(S(=O)(=O)NC(C)c3ccccc3)c(Cl)cc21 (configuration not stated) 59.9%, CCOc1ccc(CCNC(=O)c2cc3sccc3n2CC)cc1OCC 49.7%

inhibition, inactive:
CC(C)(C)n1nnnc1C(c1ccc(C(F)(F)F)cc1)N(Cc1ccc(F)cc1)Cc1ccco1 (configuration not stated) -13.2%, O=C(CCCNS(=O)(=O)c1cccc2nsnc12)NCc1ccc(Cl)cc1 -12%, COC(=O)c1ccsc1NC(=O)CCc1ccccc1 -59.2%, O=C1c2cccc3cccc(c23)C(=O)N1Cc1ccccc1 -16.9%, CCOc1ccc(C(=O)CCN2CCCCC2)cc1 44%, CCCCN(C)S(=O)(=O)c1cc2c3c(c1)CCC(=O)N3CCC2 -4.1%, CSc1ccccc1C(=O)Nc1ccc2c(c1)CCC2 -1%, O=C(O)CNC(=O)CCN1C(=O)c2ccccc2C1=O -13.4%, O=C(N/N=C/c1cc(Br)cc([N+](=O)[O-])c1O)c1ccc(NC(=O)c2ccc(F)cc2)cc1 7%, CN(C)CCCn1c(N)c(C#N)c2nc3ccccc3nc21 5.6%, COc1ccccc1-n1nnnc1S(=O)(=O)Cc1ccc(Cl)cc1 102%, O=C(/C=C/Nc1ccc(F)cc1F)c1ccco1 -11.6%, CC(=O)c1cccc(NC(=O)N2CCCCCC2)c1 -8.3%, Cc1ccc2nc(NC(=O)CCCc3nc4ccccc4s3)sc2c1 -29%, CC(C)c1nc2ccccc2n1CC(O)COC1CCCCC1 (configuration not stated) -23.2%, COc1ccc(C(=O)N/N=C/c2c(C)[nH]c(=O)[nH]c2=O)cc1 -27.4%, CCOCc1c(C(=O)NC2=Nc3ccccc3NC(CC)=C2C(=O)OCC)oc2ccccc12 4.5%, c1coc(-c2nc(-c3ccncc3)no2)c1 -24.6%, CS(=O)(=O)N(CC(=O)N/N=C/c1ccc(OCC(=O)N2CCOCC2)cc1)c1ccccc1Cl -22.8%, O=C1/C(=C\c2ccc3c(c2)OCO3)CCC/C1=C/c1ccc2c(c1)OCO2 -48%, CN1C(=S)SC(/[N+]([O-])=C/c2ccc(Cl)cc2)C1(C)C (configuration not stated) 12%, CCOC(=O)c1c(NC(=O)CSc2nnc(C)c(=O)[nH]2)sc2c1CCCC2 11.2%, CCS(=O)(=O)N1CCN(S(=O)(=O)c2ccc3c(c2)OCCO3)CC1 24.1%, Cc1ccc(N=Nc2[nH]c3ccccc3c2O)cc1 -16%, CC(C)(C)C(=O)NC(CC(=O)O)c1ccccc1 (configuration not stated) -18.6%, COc1ccc(C(=O)/C=C/C(=O)N(CC(=O)NC2CCCCC2)Cc2ccccc2)c(O)c1 26%, CN(C)C(=O)CN1C(=O)NC2(CCCc3ccccc32)C1=O (configuration not stated) -1.9%, O=[N+]([O-])c1cccc(OCC(O)CN2CCN(S(=O)(=O)c3cc(Cl)ccc3Cl)CC2)c1 (configuration not stated) 15.6%, COc1ccc(-c2cnc(N)nc2-c2ccc(OCc3ccccc3)cc2O)cc1 -0.9%, CCc1ccnc(NS(=O)(=O)c2ccc3c(c2)CCO3)c1 -5.6%, c1ccc2c(CCNc3ncnc4nc[nH]c34)c[nH]c2c1 20.4%, O=C(CSc1nc2ccccc2[nH]1)N1CCN(c2ccccc2)CC1 -37.6%, Cc1ccc2nc(N3CCN(S(=O)(=O)c4ccc(C)c(Cl)c4)CC3)c(C#N)cc2c1 -0.6%, O=C(CCn1c2c(c3ccccc31)CCCC2)NNC(=O)c1ccccc1Cl -15.4%, COc1ccc(C(=O)N/C(=C\c2cccc([N+](=O)[O-])c2)C(=O)Nc2cccc(C(=O)O)c2)cc1 -30.8%, Cc1c(C(=O)NN2CCOCC2)oc2c1ccc1ccccc12 -35.1%, Cc1ccccc1NC(=O)c1c(-c2ccccc2)noc1C -7.9%, C=CCNC(=S)N/N=C/c1ccc(C(C)(C)C)cc1 3.2%, CN(CC(=O)Nc1ccc(Cl)c(C(F)(F)F)c1)C(=O)CC1Sc2ccccc2NC1=O (configuration not stated) -18.8%, CCOC(=O)c1c(/N=C/N(C)C)sc(C=O)c1-c1ccccc1 -24.2%, CCOc1cc(/C=N/NC(=O)CSc2cccc3cccnc23)ccc1O -32.2%, O=C(NNC1=Nc2ccccc2SC1)c1ccccc1F 1.9%, COc1ccc(-n2c(C)cc(/C=C3/SC(=S)N(C)C3=O)c2C)cc1 -25.3%, C/C(=N\NC(=O)c1ccncc1)c1ccc(NC(=O)c2ccc(Cl)cc2)cc1 7%, Cc1ccc(S(=O)(=O)NCc2ccc(C(=O)N3CCN(c4ccccc4)CC3)cc2)cc1 15.5%, COc1cc(/C=C(\C#N)C(=O)Nc2ccccc2)ccc1OCCN1CCOCC1 -28.7%, O=C(Nc1cccc([N+](=O)[O-])c1)c1cc2ccccc2cc1O 17.3%, CN1/C(=C/c2cccc[n+]2C)Sc2ccccc21 -2.3%, Cc1cc(C(=O)CSc2nnc(NCc3ccccc3)s2)c(C)n1C -18.8%, Cc1nc(N2CCN(S(=O)(=O)c3ccc(Br)cc3)CC2)c2c(C)c(C)sc2n1 3.7%, CCOc1ccc(OCc2ccc(C(=O)NC(C)C)o2)cc1 -2.6%, CC1(C)CC(N2CCCC2)=CC(=[N+]2CCCCC2)C1 -30.9%, CCOC(=O)Cn1nc(C)c(NC(=O)COc2ccc([N+](=O)[O-])cc2)c1C -8.3%, COc1ccc(/C=C2\SC(=S)NC2=O)cc1OS(=O)(=O)c1ccc(NC(C)=O)cc1 2.1%, CCOc1ccc(Nc2nc(NCC(=O)O)nc(N)c2[N+](=O)[O-])cc1 0.9%, Nn1cc(-c2ccccc2)nc1SCC(=O)Nc1cccc(S(N)(=O)=O)c1 3.3%, CCOc1cccc(=O)c2c(C)n(-c3ccc(C(=O)O)cc3)c(C)c12 -22.7%, Cc1ccc(S(=O)(=O)N2CCN(C(=O)c3sccc3-c3ccccc3)CC2)cc1 -24.8%, CSc1ccc(OC2CCCCC2NS(=O)(=O)c2ccccc2)cc1 (configuration not stated) -17%, Cc1ccc(CNC(=O)Nc2ccc(OC(F)(F)F)cc2)n1C -21.3%, CCOc1ccc(CN2CCC(Cc3ccccc3)CC2)cc1 -22.4%, COC(=O)C(Cc1c[nH]c2ccccc12)NC(=O)c1cccs1 (configuration not stated) -7.6%, Cc1ccc(S(=O)(=O)N/N=C/c2ccccc2O)cc1 -2.2%, C(=N\Nc1nc2ccccc2[nH]1)/c1ccc2ncccc2c1 18.6%, O=c1[nH]ncc2c3ccccc3n(Cc3ccccc3)c12 36.5%, c1ccc(-c2nnnc3ccccc23)cc1 -26.7%, Cc1ccc(N2C(S)=C(C#N)C(=O)NC2c2ccco2)cc1 (configuration not stated) -33.2%, CC(C)c1ccc(/C=N/NC(=O)CC(=O)NCc2ccccc2)cc1 -41.2%, COc1cc(/C=N/NC(=O)c2cnn3c(C)cc(-c4ccccc4)nc23)ccc1O 46.9%, Cc1ccc(C(=O)c2ccc([N+](=O)[O-])cc2)c(C)c1 -4.2%, CCOC(=O)/C(=N/Nc1ccc(OC)cc1)N1CCCc2ccccc21 -9.8%, CC(C)Cc1nc2sc3c(NCc4ccco4)ncnc3c2c2c1COC(C)(C)C2 -25.1%, Cc1cc(-c2ccc(C)c(S(=O)(=O)N3CC(=O)Nc4ccccc43)c2)on1 -2.5%, C=CCN(CC=C)CC(=O)Nc1cccc(Oc2cnccn2)c1 1.4%
